According to PubChem BioAssay AID629 (Emory University Molecular Libraries Screening Center, 2007):
Among all 86,000 compounds or so, about 1,400 (1.6%) were called active. Cut-off read from the data, not from the text of the source: active = inhibition above about 50%; inactive = the rest. The full list was thinned out, with actives kept by preference.

These compounds were tested against Estrogen receptor (Homo sapiens) (UniProt P03372) (assay: blockers of SRC-1 peptide recruitment to ERα – biochemical, TR-FRET, ERα LBD, estradiol-bound, primary screen (AID 629;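 note: 0% = receptor plus peptide control and 100% = peptide only without receptor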)). Conditions: TR-FRET ER-alpha LBD / SRC-1 peptide, at 25.6 µM, hits give high values.
Estrogen receptor (Homo sapiens), sequence (P03372 whole entry, looked up, the tested form may be a part): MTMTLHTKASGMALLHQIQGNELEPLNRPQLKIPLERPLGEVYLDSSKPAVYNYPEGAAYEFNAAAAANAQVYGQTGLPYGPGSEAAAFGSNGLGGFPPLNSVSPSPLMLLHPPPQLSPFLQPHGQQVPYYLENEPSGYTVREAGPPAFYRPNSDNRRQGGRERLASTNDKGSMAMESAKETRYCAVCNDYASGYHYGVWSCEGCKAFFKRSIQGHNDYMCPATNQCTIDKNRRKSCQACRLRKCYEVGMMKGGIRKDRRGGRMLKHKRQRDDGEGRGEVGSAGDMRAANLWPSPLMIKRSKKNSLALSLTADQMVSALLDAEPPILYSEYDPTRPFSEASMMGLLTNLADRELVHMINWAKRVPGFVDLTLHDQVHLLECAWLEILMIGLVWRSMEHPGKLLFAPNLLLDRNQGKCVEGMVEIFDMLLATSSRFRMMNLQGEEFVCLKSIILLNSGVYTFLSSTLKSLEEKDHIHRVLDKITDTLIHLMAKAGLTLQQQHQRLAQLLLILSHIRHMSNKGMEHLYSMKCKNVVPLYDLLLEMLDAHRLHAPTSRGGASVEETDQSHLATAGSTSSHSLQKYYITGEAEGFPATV
In the case of `Cc1ccc(OCC(=O)Nc2ccc(-c3nnc(-c4ccco4)o3)cc2)cc1`, the inhibition is reported as 63.7% [fluorescence artefact?] (active). In the case of `COc1ccccc1NC(=O)/C=C/C(N)=O`, the inhibition is reported as 13% (inactive). `Cc1ccccc1-c1nnc(SCC(=O)NCc2ccc3c(c2)OCO3)n1C` was tested, and the inhibition was -3.86% (inactive). With `O=C(CSCc1c(F)cccc1Cl)NCC1CCCO1` (centres undefined) the inhibition was -1.37% (inactive). With `CS(=O)(=O)n1nc(-c2ccccc2)nc1NCc1ccco1` the inhibition was -3% (inactive). With `Cc1ccccc1NC(=O)c1ccccc1` the inhibition was -4.17% (inactive). For `CCOC(=O)/C(C#N)=C\c1c(C)cc(C)c(COC(C)=O)c1C`, the inhibition was -6.55% (inactive). `Fc1ccc(-c2ccc(-c3nn4c(-c5ccco5)nnc4s3)o2)cc1` was tested, and the inhibition was 69.7% [fluorescence artefact?] (active). `O=C(CCn1c(SCC(=O)c2ccccc2)nc2ccccc2c1=O)NCc1ccc(F)cc1` was tested, and the inhibition was 47.2% (inactive). In the case of `O=C(CSc1nc2cccnc2n1Cc1ccccc1)N1CCc2ccccc21`, the inhibition is reported as 34.4% (inactive). `CCOC(=O)/C=c1\s/c(=C\c2ccccc2OC)c(=O)n1CC(=O)N1CCOCC1` was tested, and the inhibition was -4.48% (inactive). With `CCCc1noc2c1/C(=N\O)CCC2` the inhibition was -11.6% (inactive). For `Cn1c(=NC(=O)CSCC(=O)N2CCCCC2)sc2ccccc21`, the inhibition was -2.22% (inactive). With `Cc1cc(NC(=O)CSc2nc(C(C)C)nc3sc4c(c23)CCC(C)C4)no1` (centres undefined) the inhibition was -14.6% (inactive). For `COc1ccc(Cc2nnc(NS(=O)(=O)Cc3ccccc3)s2)cc1`, the inhibition was -16.5% (inactive). For `Cc1ccnc(N2C(=O)c3ccccc3C2Nc2ccc3c(c2)OCCO3)c1` (centres undefined), the inhibition was 1.59% (inactive). With `O=C(c1cc2c(s1)CCC2)N1CCN(c2ccccc2)CC1` the inhibition was 67.9% [fluorescence artefact?] (active). `O=C(Nc1ccccc1)Nc1ccccc1C(=O)NCc1ccco1` was tested, and the inhibition was -4.11% (inactive). For `O=S(=O)(NCCNS(=O)(=O)c1ccccc1)c1ccccc1`, the inhibition was -4.42% (inactive). `COC(=O)c1[nH]c2ccccc2c1NC(=O)CN1CCCc2ccccc21` was tested, and the inhibition was 66.9% [fluorescence artefact?] (active). For `CCOC(=O)N1CCN(C(c2cccnc2)c2ccc3cccnc3c2O)CC1` (centres undefined), the inhibition was 53.3% [fluorescence artefact?] (active). For `CC1=C(C(=O)Nc2ccccc2)C(c2ccco2)C(C#N)=C(SCC(N)=O)N1` (centres undefined), the inhibition was -3.05% (inactive). With `O=C(CCN1c2ccccc2Sc2ccccc21)Nc1ccccc1` the inhibition was -1.92% (inactive). For `Cc1ccc(-n2c(SCC(=O)Nc3ccc4c(c3)OCO4)nnc2-c2ccccn2)cc1`, the inhibition was -7.91% (inactive).
